Screening results (PubChem)
SARS PLpro yeast: inhibitors of SARS-CoV papain-like protease in yeast | S. cerevisiae expressing SARS-CoV PLpro, growth rescue | Potency, µM (titrated, usually from 32.9 µM), for the others: top-dose activity, positive = growth rescue, most hits filed as activators | hit rate 0.19% among 330,000; calls by dose curve; note: 0% is about no effect; nearly all actives have a fitted effect of over 55% in size
Sm TGR inh: inhibitors of Schistosoma mansoni thioredoxin glutathione reductase; purified TGR, DTNB reduction, TNB absorbance 405 nm; Potency, µM (highest dose often 114 µM), for inactives: at the top dose activity change, negative = inhibition, most hits filed as inhibitors; Q962Y6; hit rate 3% among 360,000; note: % is set by controls: 0 for no effect and ±100 for the full control effect; nearly all actives have a fitted effect of over 60% in size
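TGR 20 nM + NADPH 100 uM (dispensed conc.), cpd preinc 15 min RT; start with NADPH (500 uM addition) then DTNB (15 mM addition). Kinetic TNB absorbance, 405 nm filter. Four-parameter Hill fit across titration.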
Pf growth 48h: P. falciparum growth inhibition at 48 hours (one generation); P. falciparum luciferase growth in erythrocytes, 48 h; Potency, µM (highest dose often 28.7 µM), for inactives: at the top dose activity change, negative = inhibition, actives largely listed as inhibitors; hit rate 5.9% among 310,000; AID 504832; note: % is set by controls: 0 for no effect and ±100 for the full control effect
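Here the parasites carry a stable luciferase gene and grow inside erythrocytes in Albumax-based RPMI medium with compound for one erythrocytic cycle. Activity is scored as loss of luminescent signal.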
AmpC inh no detg: inhibitors of E. coli AmpC beta-lactamase without detergent; AID 485341; hit rate 0.52% among 330,000; Potency, µM (top dose mostly 57.1 µM), for inactives: at the highest dose activity change, negative = inhibition, usual class: inhibitors; P00811; AmpC nitrocefin hydrolysis, absorbance 480 nm, 0.0001% Triton;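 note: plate controls were no compound for no effect and no enzyme for full effect; nearly all actives have a fitted effect of over 20% in size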
Target sequence (P00811 whole entry, looked up): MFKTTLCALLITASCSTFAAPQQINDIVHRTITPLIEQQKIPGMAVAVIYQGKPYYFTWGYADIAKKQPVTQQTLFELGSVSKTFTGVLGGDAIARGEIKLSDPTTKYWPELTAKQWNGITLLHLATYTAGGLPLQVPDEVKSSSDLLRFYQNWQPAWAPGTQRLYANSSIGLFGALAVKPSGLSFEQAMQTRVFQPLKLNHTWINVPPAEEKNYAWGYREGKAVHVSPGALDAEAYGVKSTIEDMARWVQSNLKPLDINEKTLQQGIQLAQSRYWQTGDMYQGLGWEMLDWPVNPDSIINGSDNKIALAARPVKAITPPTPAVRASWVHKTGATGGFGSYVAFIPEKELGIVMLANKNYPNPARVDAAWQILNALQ
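AmpC (5.3 nM in the dispensed reagent) in 20 mM phosphate pH 7.0 with 0.01% (detergent screen) or 0.0001% Triton X-100 was preincubated with compounds for 15 min at room temperature. Nitrocefin was then added from an 800 uM solution, and hydrolysis was followed at 480 nm.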
AmpC inh detg: blocks E. coli AmpC beta-lactamase in detergent assay | P00811 | AmpC hydrolysis of nitrocefin, absorbance 480 nm, 0.01% Triton | hit rate 0.041% among 370,000 | AID 485294 | Potency, µM (doses to about 114 µM), inactives show top-dose activity change, negative = inhibition, actives largely listed as inhibitors;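 note: 0% = no-compound wells and -100% = no-enzyme wells; nearly all actives have a fitted effect of over 25% in size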
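AmpC (5.3 nM in the dispensed reagent) in 20 mM phosphate pH 7.0 with 0.01% (detergent screen) or 0.0001% Triton X-100 was preincubated with compounds for 15 min at room temperature. Nitrocefin was then added from an 800 uM solution, and hydrolysis was followed at 480 nm.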
Pf growth 96h: P. falciparum growth inhibition at 96 hour, primary screen for plastid delayed-death inhibitors. P. falciparum luciferase reporter growth, 96 h. Potency, µM (doses to about 28.7 µM), inactives show at the highest dose activity change, negative = inhibition, most hits filed as inhibitors. hit rate 6.9% among 320,000. AID 504834; note: % is set by controls: 0 for no effect and ±100 for the full control effect
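Parasite growth measured via integrated firefly luciferase reporter in P. falciparum. Infected erythrocytes at 2% hematocrit, 0.05% parasitemia final were treated 96 hours at 37 C under 5% CO2, and luminescence was read.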
* hit, by the source's call; ? = inconclusive; . = no result given; [ ] = remark or other dose. Shown are actives, neighbours in structure and some others; about 12% of the full set was active somewhere. Unless noted, calls come from the whole dose curve; as a rule, active = well fitted curve in the direction sought with a large enough effect; inconclusive = small, poorly fitted or top-dose-only effect, or another doubt; inactive = no such curve, though single readings can be large; an effect the other way counts as inactive or inconclusive. Potency is the fitted concentration of half-maximal effect.

SMILES	SARS PLpro yeast	Sm TGR inh	Pf growth 48h	AmpC inh no detg	AmpC inh detg	Pf growth 96h
CCOC(=O)CN1CC23C=CC(O2)C(C(=O)NCc2ccc(C)cc2)C3C1=O (centres undefined)	-3%	9%	.	7%	0%	10µM*
CCOc1ccc(Cn2c(CNS(=O)(=O)c3ccc([N+](=O)[O-])cc3)nc3cccnc32)cc1	.	-1%	.	.	3%	.
CN(C)CCNC(=O)C(=O)NCC(c1cccnc1)N1CCN(c2ccccc2)CC1 (centres undefined)	.	-2%	.	.	17%	.
CCOC(=O)[C@H]1[C@H]2COc3ccc(Cl)cc3[C@@H]2N2C(=O)c3ccc(Cl)cc3NC(=O)[C@@]12C	-2%	0%	10µM*	-26%	?	13µM*
COC(=O)c1ccc(OCC(O)Cn2nnc3ccccc32)cc1 (centres undefined)	3%	-1%	59%	-14%	3%	?
CC1=C(C(=O)NCc2ccc(Cl)cc2)C2(CCCCCC2)OC1=O	.	-16%	.	.	-8%	.
O=C(c1ccc(Cl)c(S(=O)(=O)N2CCCC2)c1)N1CCN(c2ccccn2)CC1	5%	8%	.	18%	0%	?
O=C(C1=C[C@@H](c2ccc(Br)cc2)C[C@@H](OCc2ccc(CO)cc2)O1)N1CCN(Cc2ccccc2)CC1	-2%	25µM*	?	91%	3%	12µM*
CC(O)[C@H]1CNCCN1CCc1cccc(F)c1 (some centres undefined)	-3%	-20%	17%	-7%	0%	79%
CCN(CC)C1CCN(Cc2c(C(=O)N3CCCCCCC3)nc3ccc(Cl)cn23)C1 (centres undefined)	?	-19%	?	34%	-1%	12µM*
Cc1ccccc1NC1=C(Cl)C(=O)N(C2CCCCC2)C1=O	-34%	-12%	?	-46%	-1%	?
Cc1ccc(S(=O)(=O)N2CCC(=O)N(C(COCc3ccc(C(F)(F)F)cc3)Cc3ccccc3)CC2)cc1 (centres undefined)	-7%	-18%	?	-1%	?	7.4µM*
CCOC(=O)c1c(NC(=O)/C=C/C(=O)O)sc(C)c1-c1ccc(C(C)(C)C)cc1	-3%	-2%	1.7µM*	-9%[2.29 µM]	-2%	31%[5.75 µM]
O=C1COc2ccc(S(=O)(=O)N3CCN(c4ccccc4)CC3)cc2N1	-7%	-6%	-1%	-15%	-4%	?
CCCCNS(=O)(=O)c1cc(-c2nn(C)c(=O)c3ccccc23)ccc1C	0%	-26%	13µM*	-1%	-5%	14%
COc1ccc(CCN(C)CCC(=O)Nc2cc(C)ccc2C)cc1OC	1%	30%	0%	23%	2%	-6%
O=C(Nc1ccccc1)c1ccc(Nc2c([N+](=O)[O-])cc([N+](=O)[O-])c3ccccc23)cc1	-16%	7%	?	-18%	-2%	14%
CC(C)(C)n1ncc2c(=O)n(CC(=O)NCCc3ccccc3)cnc21	-3%	-7%	35%	-19%	-21%	96%
Cc1ccc(C(=O)Nc2cc(Cl)ccc2Oc2ccccc2)cc1[N+](=O)[O-]	17%	16%	13µM*	-13%	9%	?
Cc1cc(S(=O)(=O)N2CCCC2)ccc1OCC(=O)NC1CCCC1	0%	7%	-1%	53%	12%	28%
Nc1cccc2c1C(=O)N(C(=O)c1ccc(S(=O)(=O)N3CCCCCC3)cc1)C2=O	-2%	-2%	.	-27%	?	38%
COc1ccc(OC)c(N(CC(=O)NC2CCCC2)S(=O)(=O)c2ccc(OC)c(OC)c2)c1	5%	-22%	?	161%	-4%	5.9µM*
O=C(COC(=O)c1ccccc1Br)Nc1cccnc1Cl	1%	.	.	-44%	.	.
COc1ccc(S(=O)(=O)O/N=C2\CCSc3ccc(C)cc32)cc1	6%	-5%	2.9µM*	-8%	-9%	?
CSCCC(NS(=O)(=O)c1ccccc1)C(=O)Nc1nccs1 (centres undefined)	-7%	-12%	27%	-19%	?	55%
SMILES	SARS PLpro yeast	Sm TGR inh	Pf growth 48h	AmpC inh no detg	AmpC inh detg	Pf growth 96h
CCOc1ccc(-c2nnc(SCC(=O)Nc3cc(C)ccc3OC)o2)cc1	.	11µM*	.	.	27%	.
Cc1ccc(CSc2nc3ccncc3n2CC(=O)Nc2cc(C)cc(C)c2)cc1	8%	-11%	140%	7.1µM*	-7%	?
COc1ccc(NC(=O)C(NS(=O)(=O)c2ccc3c(c2)CCCC(=O)N3)C(C)C)c(OC)c1 (centres undefined)	.	-10%	.	.	3%	.
O=c1c(F)cn(C2CCCO2)c(=O)n1Cc1c(Cl)cccc1Cl (centres undefined)	-8%	2%	.	-5%	2%	13µM*
Cc1cc2nc(N3C(=O)CNC3=S)sc2cc1C	-1%	.	49%	-50%	-6%	-3%
Cc1ccc(CNc2ccc(S(=O)(=O)N3CCOCC3)cc2[N+](=O)[O-])cc1	3%	-1%	1%	-1%	?	10µM*
Cn1nc(-c2ccc(Cl)cc2)nc2c(=O)n(C)c(=O)nc1-2	-43%	?	?	-21%	?	0.93µM*
O=C(O)C1C2C=CC(O2)C1C(=O)NCCCn1ccnc1 (centres undefined)	0%	50µM*	-4%	-5%	-1%	8%
O=C(Cc1csc(N2CCOCC2)n1)N/N=C/c1ccc(F)cc1	5%	-17%	-12%	-16%	-3%	.
Cc1ccc(C2CC(c3ccccc3C)n3nc(N)nc3N2)cc1 (centres undefined)	-14%	-19%	-9%	16%	?	8%
Cc1cnccc1CN(C)Cc1nc(Cc2ccccc2Cl)no1	-1%	-6%	9.3µM*	32%	-7%	-25%
Cc1[nH]c2c(ccc3ccccc32)c1C1C(CCN)C1(C)C (centres undefined)	-7%	7%	10µM*	44%	2%	.
COc1ccc(C(=O)Nc2ccccc2N2CCN(C(=O)c3ccccc3)CC2)cc1Br	-9%	-9%	2.1µM*	55%	-11%	?
Fc1ccc(C[n+]2c(-c3ccccc3)cc(-c3ccccc3)cc2-c2ccccc2)cc1	2%	-4%	0.93µM*	56%	?	0.37µM*
COc1cccc(NC(=O)C2CCCN(c3nnc(-n4c(C)ccc4C)s3)C2)c1 (centres undefined)	.	-17%	.	.	23%	.
O=C1CCC/C(=N\NC(=O)c2ccc(NS(=O)(=O)c3ccc(Br)cc3)cc2)C1	7%	-21%	21%	28µM*	-7%	14%
